Assay results: PubChem BioAssay AID920 (The Scripps Research Institute Molecular Screening Center, 2007)
About 700 (0.35%) of roughly 200,000 compounds were called active. This is one part of a sample in which actives are shown more often than they occur.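 The calls were made as follows: active = inhibition above a set limit, the mean inhibition across all tested compounds plus 3 SD (cut at about 34% in these data); inactive = the rest.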

Assay: blockers of IFN-gamma driven STAT1 reporter – cell-based, HTS, luciferase reporter, primary screen (AID 920);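 also: 0% = IFN-gamma with DMSO and 100% = IFN-gamma with 300 µM nifuroxazide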
Details: NIH 3T3 STAT1-luciferase reporter, luminescence, at 5.5 µM, stronger effect = higher value

| Compound | inhibition |
| --- | --- |
| O=C(NC(Nc1nc2ccc([N+](=O)[O-])cc2s1)(C(F)(F)F)C(F)(F)F)c1ccccc1 | 60.6% (active) |
| Brc1ccc2nc(N3CCCC3)sc2c1 | -39.3% (inactive) |
| CCOc1c(Cl)cc(/C=N/O)cc1OC | 5.54% (inactive) |
| O=C(CSc1nc2ccc([N+](=O)[O-])cc2[nH]1)c1ccc(Cl)cc1 | -9.84% (inactive) |
| CCN(CC)S(=O)(=O)c1ccc(C)c(NC(=O)COc2ccc(Br)cc2Cl)c1 | 0.32% (inactive) |
| Cc1cccc(-n2c(SCC(=O)Nc3cccc(S(=O)(=O)NC4=NCCCCC4)c3)nc3ccccc3c2=O)c1C | -1.66% (inactive) |
| O=C(C1=C[C@H](c2coc3ccccc3c2=O)C[C@H](OCc2ccc(CO)cc2)O1)N1CCN(Cc2ccccc2)CC1 | 7.51% (inactive) |
| COc1ccc([C@H]2[C@H](C(C)=O)N3N=Cc4ccccc4C3C23C(=O)OC(C)(C)OC3=O)cc1 (stereo not given in full) | -13.7% (inactive) |
| CCOC(=O)C(C)Sc1nc2ccccc2c(=O)n1CC1CCCCC1 (stereo not given) | 2.46% (inactive) |
| CCOc1cc(C)c(Cl)cc1S(=O)(=O)n1nnc2ccccc21 | 42.2% (active) |
| CCc1[nH]nc(C(=O)N2CCCC(CNS(=O)(=O)c3cccs3)C2)c1C (stereo not given) | 0.5% (inactive) |
| CCc1ccc(-c2nn(-c3ccccc3)cc2CSC(=N)N)cc1 | -3.6% (inactive) |
| c1ccc(C2CNCc3c2ccc2ccccc32)cc1 (stereo not given) | 14.8% (inactive) |
| CCNc1ccc(C(=O)OCC(=O)N2c3ccccc3NC(=O)C2(C)C)cc1[N+](=O)[O-] | 4.43% (inactive) |
| NC(=O)Nc1ccccc1C(=O)NCCc1ccccc1 | -28.8% (inactive) |
| O=C(C1CCN(C2CCN(Cc3ccc4cc(F)ccc4n3)CC2)CC1)N1CCCC1 | 2.2% (inactive) |
| Cc1ccc2[nH]cc(CCCN3C(=O)c4ccccc4C3=O)c2c1 | 0.21% (inactive) |
| CCn1c(/C=N/NC(=O)c2ccc(OC)cc2)nc2ccccc21 | 1.5% (inactive) |
| CCc1cc(CNC(=O)CC2C(=O)NCCN2CC2CCCCC2)on1 (stereo not given) | 6.89% (inactive) |
| CCn1c(SCC(=O)Nc2ccc(OC)c(OC)c2)nnc1-c1c[nH]c2ccccc12 | 3.46% (inactive) |
| O=C(CC1SC(=Nc2ccccc2F)N(CCN2CCOCC2)C1=O)Nc1ccc(F)cc1F (stereo not given) | 2.14% (inactive) |
| CCC(=O)Nc1ccccc1N1CCN(S(C)(=O)=O)CC1 | 2.52% (inactive) |
| COc1ccc(C2CC(c3cccs3)=NN2c2nc(C)c(C(C)=O)s2)cc1OC (stereo not given) | 34.5% (active) |
| O=C(/C=C/c1ccccc1[N+](=O)[O-])NCC1CCCO1 (stereo not given) | -5.46% (inactive) |
| NS(=O)(=O)c1cccc(NC(=O)CSc2nc3ccccc3n2-c2ccccc2)c1 | 55.1% (active) |
